Laboratory results as given in PubChem BioAssay (EPA / NIEHS).
Activity calls are given as the source filed them. Rule for the calls: active = hit-call score of the fitted dose curve at least 0.9, where 1 is the maximum; inactive = score below 0.9.

Assays:
Conditions in all cases: mRNA level, 48 h; actives raise or lower the signal
[1] = read-out: Insulin-like growth factor-binding protein 1 (IGFBP1), IGFBP1 (gene 3484); assay: LTEA_HepaRG_IGFBP1: Life Technologies and Expression Analysis (LTEA) Assay for Insulin-like growth factor-binding protein 1 (IGFBP1) using HepaRG (AID 2283508)
Method in brief: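 HepaRG, 48 h, 8 conc. (max 100 uM, half-log), duplicates, 0.5% DMSO. Readout: TaqMan qRT-PCR, ACTB/GAPDH/POLR2A normalisation. Fit: bidirectional vs DMSO.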

[2] = read-out: Interleukin 6 (IL6), IL6 (gene 3569); assay: LTEA_HepaRG_IL6: Life Technologies and Expression Analysis (LTEA) Assay for Interleukin 6 (IL6) using HepaRG (AID 2283509)
Method in brief: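 Transcript levels, normalized to three housekeeping genes, were quantified by qRT-PCR after 48 h chemical treatment of HepaRG cells. Eight-point half-log series from 100 uM in 0.5% DMSO, duplicates. Fitted both directions against DMSO baseline.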

[3] = read-out: Interleukin 6 Receptor (IL6R), IL6R (gene 3570); assay: LTEA_HepaRG_IL6R: Life Technologies and Expression Analysis (LTEA) Assay for Interleukin 6 Receptor (IL6R) using HepaRG (AID 2283510)
Method in brief: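 Cells were thawed, plated and cultured 48 h, then medium was changed to serum-free induction medium. Chemicals were added in duplicate (100 uM top, half-log steps, 0.5% DMSO) for 48 h. Lysates were analyzed by qRT-PCR for IL6R expression.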

[4] = read-out: Potassium channel subfamily K member 1 (KCNK1), KCNK1 (gene 3775); assay: LTEA_HepaRG_KCNK1: Life Technologies and Expression Analysis (LTEA) Assay for Potassium channel subfamily K member 1 (KCNK1) using HepaRG (AID 2283511)
Method in brief: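 KCNK1 transcript measured by TaqMan qRT-PCR against three housekeeping genes, after HepaRG cells were treated 48 h with eight half-log concentrations (top 100 uM, 0.5% DMSO). Curves fitted bidirectionally relative to vehicle.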

[5] = read-out: Keratin 19 (KRT19), KRT19 (gene 3880); assay: LTEA_HepaRG_KRT19: Life Technologies and Expression Analysis (LTEA) Assay for Keratin 19 (KRT19) using HepaRG (AID 2283512)
Method in brief: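 Readout is qRT-PCR of KRT19 mRNA, normalized to ACTB, GAPDH and POLR2A, from HepaRG cells treated 48 h with eight-point half-log dilutions topping at 100 uM. Activity in either direction is scored relative to 0.5% DMSO vehicle.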

[6] = read-out: JUN Transcription Factor, JUN (gene 3725); assay: LTEA_HepaRG_JUN: Life Technologies and Expression Analysis (LTEA) Assay for JUN Transcription Factor using HepaRG (AID 2283513)
Method in brief: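 Read-out is JUN transcript level by TaqMan qRT-PCR, normalized to ACTB, GAPDH and POLR2A, after 48 h chemical treatment of HepaRG cells. Concentration-response spanned eight half-log points up to 100 uM in 0.5% DMSO.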

[7] = read-out: Lipase C (LIPC), LIPC (gene 3990); assay: LTEA_HepaRG_LIPC: Life Technologies and Expression Analysis (LTEA) Assay for Lipase C (LIPC) using HepaRG (AID 2283514)
Method in brief: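 LIPC expression was quantified by qRT-PCR against three housekeeping genes (ACTB, GAPDH, POLR2A). Differentiated human HepaRG cells received eight half-log doses (top 100 uM, 0.5% DMSO) in duplicate for 48 h; fitting bidirectional relative to DMSO.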

[8] = read-out: Lipoprotein lipase (LPL), LPL (gene 4023); assay: LTEA_HepaRG_LPL: Life Technologies and Expression Analysis (LTEA) Assay for Lipoprotein lipase (LPL) using HepaRG (AID 2283515)
Method in brief: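 LPL transcript levels quantified by TaqMan qRT-PCR against three housekeeping genes after 48 h chemical treatment of HepaRG cells. Eight-point half-log series from 100 uM in 0.5% DMSO, tested in duplicate; bidirectional fitting versus vehicle.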

[9] = read-out: MicroRNA 122 (MIR122), gene 406906; assay: LTEA_HepaRG_MIR122: Life Technologies and Expression Analysis (LTEA) Assay for MicroRNA 122 (MIR122) using HepaRG (AID 2283516); note: the transcript read is the microRNA miR-122
Method in brief: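 Human liver HepaRG cultures receive test chemicals for 48 h at eight half-log concentrations from 100 uM. Expression is quantified by qRT-PCR with ACTB/GAPDH/POLR2A normalization and fitted bidirectionally against 0.5% DMSO.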

[10] = read-out: matrix metalloproteinase-10 (MMP10), MMP10 (gene 4319); assay: LTEA_HepaRG_MMP10: Life Technologies and Expression Analysis (LTEA) Assay for matrix metalloproteinase-10 (MMP10) using HepaRG (AID 2283517)
Method in brief: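 Expression measured by TaqMan qRT-PCR with ACTB/GAPDH/POLR2A normalisation after 48 h chemical exposure of HepaRG cells. Eight half-log concentrations, top 100 uM, 0.5% DMSO vehicle, duplicates; gain or loss fitted against vehicle.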

MYC, MYC (gene 4609) = assay: LTEA_HepaRG_MYC: Life Technologies and Expression Analysis (LTEA) Assay for MYC using HepaRG (AID 2283518)
Method in brief: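 Expression changes were scored by TaqMan qRT-PCR with ACTB, GAPDH and POLR2A normalization. Cultures in serum-free induction medium received duplicate 8-point concentration series, highest 100 uM, for 48 h; DMSO (0.5%) served as baseline.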

[11] = read-out: matrix metalloproteinase-3 (MMP3), MMP3 (gene 4314); assay: LTEA_HepaRG_MMP3: Life Technologies and Expression Analysis (LTEA) Assay for matrix metalloproteinase-3 (MMP3) using HepaRG (AID 2283519)
Method in brief: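 Fluidigm-based TaqMan qRT-PCR, normalized to ACTB, GAPDH and POLR2A and fitted bidirectionally versus 0.5% DMSO, measured transcript levels. Treatment: duplicate 48 h exposures of HepaRG cells, ~100,000/well, to eight half-log concentrations topping at 100 uM.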

[12] = read-out: Paternally Expressed 10 (PEG10), PEG10 (gene 23089); assay: LTEA_HepaRG_PEG10: Life Technologies and Expression Analysis (LTEA) Assay for Paternally Expressed 10 (PEG10) using HepaRG (AID 2283520)
Method in brief: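 Human HepaRG cultures are dosed for 48 h across an eight-point half-log series starting at 100 uM, with 0.5% DMSO as vehicle and baseline. Gain or loss of PEG10 transcript is measured by qRT-PCR and fitted in both directions.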

[13] = read-out: Nuclear factor NF-kappa-B p105 subunit (Homo sapiens) (UniProt P19838); assay: LTEA_HepaRG_NFKB1: Life Technologies and Expression Analysis (LTEA) Assay for Nuclear Factor Kappa B Subunit 1 (NFKB1) using HepaRG (AID 2283521);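 note: TaqMan qRT-PCR transcript normalised to ACTB GAPDH and POLR2A housekeeping genes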
Method in brief: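 Differentiated human HepaRG cells in serum-free induction medium with 0.5% DMSO were exposed for 48 h to eight half-log concentrations, top 100 uM, in duplicate. NFKB1 mRNA measured by Fluidigm TaqMan qRT-PCR, normalised to ACTB, GAPDH and POLR2A; bidirectional fit versus DMSO.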

[14] = read-out: Protein phosphatase 2A (PPP2R4), PTPA (gene 5524); assay: LTEA_HepaRG_PPP2R4: Life Technologies and Expression Analysis (LTEA) Assay for Protein phosphatase 2A (PPP2R4) using HepaRG (AID 2283522)
Method in brief: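 Cells were plated, cultured 48 h, switched to serum-free induction medium, then dosed for 48 h (8 points, max 100 uM, 0.5% DMSO). RNA was isolated and PPP2R4 expression measured by TaqMan qRT-PCR.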

[15] = read-out: Phosphatase and tensin (PTEN), PTEN (gene 5728); assay: LTEA_HepaRG_PTEN: Life Technologies and Expression Analysis (LTEA) Assay for Phosphatase and tensin (PTEN) using HepaRG (AID 2283523)
Method in brief: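 Read-out: TaqMan qRT-PCR of PTEN transcript, normalized to three housekeeping genes, fitted in both directions against 0.5% DMSO. Differentiated human HepaRG cultures received chemicals for 48 h, eight-point half-log series topping at 100 uM.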

[16] = read-out: solute carrier (SLC22A1), SLC22A1 (gene 6580); assay: LTEA_HepaRG_SLC22A1: Life Technologies and Expression Analysis (LTEA) Assay for solute carrier (SLC22A1) using HepaRG (AID 2283524)
Method in brief: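 Transcript level of SLC22A1 quantified by qRT-PCR (normalized to three housekeeping genes) after 48 h chemical exposure of HepaRG cells, eight concentrations up to 100 µM, half-log steps, 0.5% DMSO vehicle. Gain or loss relative to DMSO fitted bidirectionally.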

[17] = read-out: Pyruvate Dehydrogenase Kinase 4 (PDK4), PDK4 (gene 5166); assay: LTEA_HepaRG_PDK4: Life Technologies and Expression Analysis (LTEA) Assay for Pyruvate Dehydrogenase Kinase 4 (PDK4) using HepaRG (AID 2283525)
Method in brief: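 Readout is qRT-PCR of PDK4 transcript, normalized to three housekeeping genes, with bidirectional fitting against 0.5% DMSO vehicle. Differentiated HepaRG cells were treated 48 h in serum-free induction medium, duplicate wells, eight-point half-log series topping at 100 uM.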

[18] = read-out: NAD(P)H dehydrogenase [quinone] 1 (NQO1), NQO1 (gene 1728); assay: LTEA_HepaRG_NQO1: Life Technologies and Expression Analysis (LTEA) Assay for NAD(P)H dehydrogenase [quinone] 1 (NQO1) using HepaRG (AID 2283526)
Method in brief: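 Transcript induction or suppression is quantified by qRT-PCR in human HepaRG liver cells dosed for 48 hours. Eight half-log concentrations topping at 100 uM are used, with 0.5% DMSO as vehicle and baseline.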

[19] = read-out: Nuclear factor erythroid 2-related factor 2 (Homo sapiens) (UniProt Q16236); assay: LTEA_HepaRG_NFE2L2: Life Technologies and Expression Analysis (LTEA) Assay for Nuclear factor erythroid 2-related factor 2 (NFE2L2) Transcription Factor using HepaRG (AID 2283527);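 note: TaqMan qRT-PCR transcript level normalised to ACTB GAPDH and POLR2A housekeeping genes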
Method in brief: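 NFE2L2 transcript level was read by qRT-PCR (housekeeping ACTB/GAPDH/POLR2A normalisation) after 48 h chemical treatment of HepaRG in serum-free induction medium. Duplicate 8-point half-log curves, top 100 uM, 0.5% DMSO vehicle; up- or down-regulation fitted against vehicle.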

Measured: outcome

Nuclear factor erythroid 2-related factor 2 (Homo sapiens), sequence (Q16236 whole entry, looked up): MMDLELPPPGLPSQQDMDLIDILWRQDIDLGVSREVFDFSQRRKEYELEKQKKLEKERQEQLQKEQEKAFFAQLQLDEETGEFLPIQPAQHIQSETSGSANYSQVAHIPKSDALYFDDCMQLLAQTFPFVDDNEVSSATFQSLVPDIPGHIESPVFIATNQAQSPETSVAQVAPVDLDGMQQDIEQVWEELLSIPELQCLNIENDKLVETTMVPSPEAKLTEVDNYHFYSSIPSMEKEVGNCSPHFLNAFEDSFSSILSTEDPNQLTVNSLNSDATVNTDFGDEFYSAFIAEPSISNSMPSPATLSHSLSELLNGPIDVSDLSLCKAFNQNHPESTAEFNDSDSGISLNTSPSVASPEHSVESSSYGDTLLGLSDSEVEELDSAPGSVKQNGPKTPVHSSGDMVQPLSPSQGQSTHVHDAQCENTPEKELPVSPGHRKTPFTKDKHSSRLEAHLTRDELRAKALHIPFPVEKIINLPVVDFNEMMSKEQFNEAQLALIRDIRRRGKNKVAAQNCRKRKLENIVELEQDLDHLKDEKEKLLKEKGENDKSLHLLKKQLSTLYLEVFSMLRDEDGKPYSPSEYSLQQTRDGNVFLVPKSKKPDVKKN
Nuclear factor NF-kappa-B p105 subunit (Homo sapiens), sequence (P19838 whole entry, looked up): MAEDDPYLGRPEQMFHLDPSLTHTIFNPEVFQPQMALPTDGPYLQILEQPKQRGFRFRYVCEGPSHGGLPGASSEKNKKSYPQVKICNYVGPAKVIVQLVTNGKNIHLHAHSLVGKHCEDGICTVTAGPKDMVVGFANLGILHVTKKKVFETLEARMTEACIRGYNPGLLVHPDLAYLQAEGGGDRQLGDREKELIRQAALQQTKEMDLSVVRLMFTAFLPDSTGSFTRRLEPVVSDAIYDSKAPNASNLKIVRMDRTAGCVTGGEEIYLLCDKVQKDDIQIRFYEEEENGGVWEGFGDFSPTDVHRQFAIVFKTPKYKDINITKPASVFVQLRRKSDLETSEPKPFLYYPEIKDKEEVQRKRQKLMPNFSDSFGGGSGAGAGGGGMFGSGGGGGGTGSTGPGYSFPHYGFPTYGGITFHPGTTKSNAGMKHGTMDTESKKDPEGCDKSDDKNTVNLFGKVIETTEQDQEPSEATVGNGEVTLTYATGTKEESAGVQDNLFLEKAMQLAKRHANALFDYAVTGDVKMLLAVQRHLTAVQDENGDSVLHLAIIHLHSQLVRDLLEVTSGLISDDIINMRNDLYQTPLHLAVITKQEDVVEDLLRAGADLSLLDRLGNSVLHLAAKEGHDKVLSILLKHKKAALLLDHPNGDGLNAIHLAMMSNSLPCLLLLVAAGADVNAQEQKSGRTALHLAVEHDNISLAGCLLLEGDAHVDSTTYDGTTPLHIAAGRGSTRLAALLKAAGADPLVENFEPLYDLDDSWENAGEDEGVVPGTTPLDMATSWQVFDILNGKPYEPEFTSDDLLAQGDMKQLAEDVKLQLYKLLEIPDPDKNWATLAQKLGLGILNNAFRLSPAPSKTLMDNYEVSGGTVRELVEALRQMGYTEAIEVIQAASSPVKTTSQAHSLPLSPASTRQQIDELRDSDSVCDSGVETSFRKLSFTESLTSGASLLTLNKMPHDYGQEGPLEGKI

Nc1ccc(C(=O)O)cc1
inactive: all assays above

C1CNCCN1
inactive: all assays above

Cc1ccc([N+](=O)[O-])cc1N
not listed: [6] | [13]
inactive: all other assays above
